Rab9 promoter act = Rab9 promoter activation. Huh7 Rab9 promoter-luciferase reporter, luminescence, 24 h. Potency, µM (top dose mostly 9.22 µM), usual class: activators. 320,000 compounds, 2.8% hits. AID 485297; also: nearly all actives have a fitted effect of over 60% in size
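Quantitative HTS format; Huh7 Rab9-luciferase reporter cells (1500/well) receive compound 2 h post-plating, incubate 24 h at 37 °C, then get luciferase reagent for 10 min before luminescence reading.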
ELG1 genotoxic = inducers of genotoxicity in HEK293T ELG1-luciferase cells | HEK293T ELG1-luciferase reporter, luminescence, 16 h | Potency, µM (top dose mostly 46 µM), usual class: activators | 330,000 compounds, 1.3% hits | AID 504466; also: nearly all actives have a fitted effect of over 60% in size
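Luminescence read-out: rising ELG1-luciferase signal, reflecting elevated ELG1 protein under genetic stress, flags genotoxic compounds. Cells were treated for 16 hr at 37 °C before ONE-Glo detection.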
SMN2 splice enh = increases expression of the SMN2 splice variant; HEK293 SMN2-luciferase splicing reporter, luminescence, 30-36 h; Potency, µM (series often up to 46.1 µM), hits mostly activators; 210,000 compounds, 2.8% hits; AID 1458; also: nearly all actives have a fitted effect of over 55% in size
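HEK293 cells carry an SMN2 […]–luciferase reporter in which exon 7 inclusion puts luciferase in frame. Cells were plated 10-12 h before compound addition, then incubated 30-36 h at 37C. ONE-Glo luminescence was read; sodium butyrate at 4.5 mM final served as control.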
NPC1 prom act = activators of NPC1 promoter; Huh7 NPC1 promoter luciferase reporter, 24 h; Potency, µM (series often up to 9.22 µM), usual class: activators; 320,000 compounds, 2.4% hits; AID 485313; also: nearly all actives have a fitted effect of over 60% in size
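Compounds in DMSO were transferred onto Huh7 NPC1-luciferase reporter cells pre-incubated 2 h; after 24 h at 37 °C, Amplite reagent was dispensed and luminescence recorded 10 min later.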
Luc counter = blocks Kinase-Glo luciferase, a counter-screen artifact; 200,000 compounds, 0.28% hits; Q27757; AID 1379; Potency, µM (doses to about 38.3 µM), hits mostly inhibitors; Kinase-Glo luciferase, ATP luminescence, 8 min; also: nearly all actives have a fitted effect of over 60% in size
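Light output from Kinase-Glo luciferase with luciferin and 10 uM ATP in 50 mM imidazole pH 7.2, KCl, MgCl2, Tween 20, BSA; compound pin-delivered, 8-min ambient incubation, then luminescence read.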
FLuc counter = firefly luciferase modulation, counter-screen for miR-21 project; P08659; AID 588342; 360,000 compounds, 6.9% hits; purified FLuc, Km substrates, luminescence inhibition; Potency, µM (titrated, usually from 57.5 µM), actives largely listed as inhibitors; also: nearly all actives have a fitted effect of over 55% in size
Target sequence (P08659 whole entry, looked up): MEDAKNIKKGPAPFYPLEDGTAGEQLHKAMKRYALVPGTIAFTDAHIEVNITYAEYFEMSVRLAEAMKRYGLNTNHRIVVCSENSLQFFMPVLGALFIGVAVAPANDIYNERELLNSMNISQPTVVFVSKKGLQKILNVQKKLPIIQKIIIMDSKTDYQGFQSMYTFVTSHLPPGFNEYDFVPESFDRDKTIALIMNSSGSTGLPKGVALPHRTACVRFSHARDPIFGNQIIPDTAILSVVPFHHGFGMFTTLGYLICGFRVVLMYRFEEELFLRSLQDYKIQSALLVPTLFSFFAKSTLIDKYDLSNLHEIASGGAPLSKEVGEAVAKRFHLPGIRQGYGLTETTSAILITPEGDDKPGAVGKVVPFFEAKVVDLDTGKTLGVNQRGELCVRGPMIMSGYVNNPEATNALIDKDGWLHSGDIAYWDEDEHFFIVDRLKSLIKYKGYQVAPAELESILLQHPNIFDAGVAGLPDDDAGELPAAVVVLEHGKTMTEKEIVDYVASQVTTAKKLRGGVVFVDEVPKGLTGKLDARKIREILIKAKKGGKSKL
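Purified P. pyralis luciferase (10nM final) with 10uM D-luciferin and 10uM ATP (Km levels) in 50mM Tris acetate pH 7.5, 10mM Mg acetate, 0.01% Tween-20, 0.05% BSA; qHTS 6-point titration, ~60 µM downward; luminescence read.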
Of the large screens only hits and unclear results are named; the others gave an inactive call. A selection: hits, their analogues and other compounds. The true share with any hit is near 7.3%. Calls follow the shape of the dose curve; as a rule, active = well fitted curve in the direction sought with a large enough effect; inconclusive = small, poorly fitted or top-dose-only effect, or another doubt; inactive = no such curve, though single readings can be large; an effect the other way counts as inactive or inconclusive.

CCc1c(CN2CCN(c3cccc(C)c3C)CC2)csc1C	none (no result: Rab9 promoter act, ELG1 genotoxic, SMN2 splice enh, NPC1 prom act, Luc counter)
Cc1cc(=O)n2[nH]c(N)c(N=Nc3ccccc3F)c2n1	FLuc counter inconclusive
Cc1ccc(C)c(N(CC(=O)Nc2ccc(-c3nc4ccc(C)cc4s3)cc2)S(C)(=O)=O)c1	none
CCCC1c2ccc(C)n2CCN1C(=O)Nc1ccccc1Cl (centres undefined)	SMN2 splice enh inconclusive, FLuc counter 12µM
CCOc1cc(C#N)c(NC(=O)c2cccc(S(=O)(=O)N3CCOCC3)c2)cc1OCC	none (no result: Rab9 promoter act, ELG1 genotoxic, NPC1 prom act, Luc counter)
COc1cccc(NC(=O)c2c(C)nn(-c3ccccc3)c2Cl)c1	Rab9 promoter act inconclusive, FLuc counter 16.9µM (no result: SMN2 splice enh, Luc counter)
O=C(CSc1nnc(-c2ccccc2Br)o1)N1CCOCC1	Rab9 promoter act 4µM, ELG1 genotoxic inconclusive, NPC1 prom act 2.8µM, FLuc counter 19µM (no result: SMN2 splice enh, Luc counter)
COC(=O)c1ccc2nc(NC(=O)CSCC(=O)OCC(=O)c3ccccc3)sc2c1	FLuc counter 17µM
C=Cn1c(C(=O)O)ccc1-c1ccc(CC)cc1	FLuc counter 21µM (no result: SMN2 splice enh, Luc counter)
CCOc1ccc(-c2cccc(NS(=O)(=O)c3cc([N+](=O)[O-])ccc3Cl)c2)nn1	FLuc counter inconclusive (no result: SMN2 splice enh, Luc counter)
CC1CCN(C(=O)COC(=O)c2cccc(NS(=O)(=O)c3ccccc3)c2)CC1	FLuc counter 17µM (no result: SMN2 splice enh, Luc counter)
Nc1ccc[n+](CC(=O)c2ccccc2)c1	none (no result: SMN2 splice enh, Luc counter)
Cc1ccnc(NC(=O)Nc2ccc3c(c2)OCO3)c1	Rab9 promoter act 0.5µM, ELG1 genotoxic inconclusive, SMN2 splice enh 6.3µM, NPC1 prom act 0.63µM, FLuc counter 1.9µM
O=C(Nc1ccc(Cl)cc1)ON=C1CCCC1	Rab9 promoter act 3.5µM, ELG1 genotoxic inconclusive, FLuc counter 17µM
Cc1nn(-c2ccccc2)c(N)c1N=Nc1cccc(S(=O)(=O)N2CCOCC2)c1	FLuc counter inconclusive (no result: SMN2 splice enh, Luc counter)
COc1cccc(NC(=O)C2=COCCO2)c1	Rab9 promoter act 3.2µM, ELG1 genotoxic inconclusive, NPC1 prom act inconclusive, FLuc counter inconclusive (no result: SMN2 splice enh, Luc counter)
Cc1ccc(-n2ncc(C(=O)NC3CCN(Cc4ccccc4)CC3)c2C2CCN(C(=O)OC(C)(C)C)CC2)cc1C	none (no result: Rab9 promoter act, ELG1 genotoxic, SMN2 splice enh, NPC1 prom act, Luc counter)
COc1ccc(OC)c(NC(=O)N2CCN(S(=O)(=O)c3ccc4c(ccn4C)c3)CC2)c1	none (no result: Rab9 promoter act, ELG1 genotoxic, SMN2 splice enh, NPC1 prom act, Luc counter)
Nc1ccc2oc(=O)c3ccccc3c2c1	Rab9 promoter act inconclusive, ELG1 genotoxic inconclusive, SMN2 splice enh 14µM, NPC1 prom act inconclusive
COC(=O)Nc1nc2ccc(C(=O)c3cccs3)cc2[nH]1	NPC1 prom act inconclusive (no result: ELG1 genotoxic, FLuc counter)
CC(=O)c1sc(NC(=O)C(C)(C)C)nc1C	none
CC(C)Oc1ccc(C(=O)NC2CCS(=O)(=O)C2)cc1 (centres undefined)	none
COc1ccc(C)cc1N=Nc1ccc(O)c2ncccc12	none
Cc1cccc2c1cnn2C(=O)Nc1ccccc1Br	Rab9 promoter act inconclusive, NPC1 prom act inconclusive, FLuc counter inconclusive (no result: SMN2 splice enh, Luc counter)
COc1cccc(N=Nc2ccc(O)c3ncccc23)c1	ELG1 genotoxic inconclusive, FLuc counter 6µM (no result: SMN2 splice enh, Luc counter)
COc1cc(NC(=O)Cn2c(C)cc(C)c(C#N)c2=O)cc(OC)c1	none (no result: Rab9 promoter act, ELG1 genotoxic, SMN2 splice enh, NPC1 prom act, Luc counter)
Cc1ccc2[nH]c3c(c2c1)CCC3=O	ELG1 genotoxic inconclusive
Fc1ccc(F)c(C2=NNC(=NCC3CCCO3)SC2)c1 (centres undefined)	Rab9 promoter act 2.2µM, SMN2 splice enh inconclusive, NPC1 prom act inconclusive, FLuc counter inconclusive
CC(=O)C1=C(c2ccc(Br)cc2)N(C(C)=O)n2c(nnc2C2CCCCC2)S1	none (no result: Rab9 promoter act, ELG1 genotoxic, SMN2 splice enh, NPC1 prom act, Luc counter)
O=S(=O)(O)c1cccc2c(N=Nc3ccc(O)c4ncccc34)cccc12	FLuc counter 15µM (no result: SMN2 splice enh, Luc counter)
COc1ccc(Nc2nc(N)nc(SCc3nnc(C)s3)n2)cc1	Rab9 promoter act inconclusive, ELG1 genotoxic inconclusive, SMN2 splice enh inconclusive, FLuc counter 24µM

From PubChem BioAssay
